Measurements from PubChem BioAssay (NCI).
Compounds without any hit were thinned out: in the full panel of roughly 83,000, 20% have a hit.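 Activity criterion: percent growth below 10, measured after cells in 96-well plates were exposed to a single compound concentration for 48 hours.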 Unmarked numbers belong to inactive results. Activity calls are given as the source filed them.

What was measured:
Assay in all cases: NCI-60 one-dose screen, 48 h (100 = growth as untreated, 0 = no growth, -100 = all killed)
Conditions in all cases: 10 µM unless noted
SK-MEL-2 melanoma = tested on: SK-MEL-2 melanoma
EKVX NSCLC = tested on: EKVX NSCLC
UO-31 renal = tested on: UO-31 renal
TK-10 renal = tested on: TK-10 renal
ACHN renal = tested on: ACHN renal
A498 renal = tested on: A498 renal
CCRF-CEM leukemia = tested on: CCRF-CEM leukemia
MOLT-4 leukemia = tested on: MOLT-4 leukemia
SR leukemia = tested on: SR leukemia
RPMI-8226 leukemia = tested on: RPMI-8226 leukemia
OVCAR-8 ovarian = tested on: OVCAR-8 ovarian
OVCAR-5 ovarian = tested on: OVCAR-5 ovarian
OVCAR-4 ovarian = tested on: OVCAR-4 ovarian
SK-OV-3 ovarian = tested on: SK-OV-3 ovarian
IGROV1 ovarian = tested on: IGROV1 ovarian
OVCAR-3 ovarian = tested on: OVCAR-3 ovarian
HS 578T breast = tested on: HS 578T breast
NCI/ADR-RES ovarian = tested on: NCI/ADR-RES ovarian
T-47D breast = tested on: T-47D breast
SN12C renal = tested on: SN12C renal

Compound	growth (SK-MEL-2 melanoma)	growth (EKVX NSCLC)	growth (UO-31 renal)	growth (TK-10 renal)	growth (ACHN renal)	growth (A498 renal)	growth (CCRF-CEM leukemia)	growth (MOLT-4 leukemia)	growth (SR leukemia)	growth (RPMI-8226 leukemia)	growth (OVCAR-8 ovarian)	growth (OVCAR-5 ovarian)	growth (OVCAR-4 ovarian)	growth (SK-OV-3 ovarian)	growth (IGROV1 ovarian)	growth (OVCAR-3 ovarian)	growth (HS 578T breast)	growth (NCI/ADR-RES ovarian)	growth (T-47D breast)	growth (SN12C renal)
CCOC(=O)C1CCN(S(=O)(=O)/N=C2/NC(=O)NC2=C(Cl)Cl)CC1	-23.4% (active)	67.4%	8.22% (active)	33.1%	14.2%	23.9%	-53.4% (active)	-20.8% (active)	-11.4% (active)	6.17% (active)	21.4%	64%	80%	70.9%	-54.4% (active)	-81.2% (active)	24.1%	68.6%	55%	–
CCCNc1nc(C)[nH]c(=O)c1S	95.6%	120%	90.8%	135%	94.7%	180%	106%	96.3%	101%	87.4%	105%	113%	105%	134%	102%	106%	137%	109%	–	–
O=C(Nc1ccc(N=Cc2ccccc2O)cc1)NC1C=c2ccccc2=CC1 (stereo not drawn)	102%	106%	81.9%	111%	102%	83.5%	81%	93%	95.1%	94%	95.9%	103%	116%	103%	108%	99.1%	102%	101%	91.3%	–
C#C[C@@]1(O)[C@@H](CO)O[C@@H](n2cc(Cl)c3c(N)ncnc32)[C@@H]1O	-20.6% (active)	-32.4% (active)	-60.1% (active)	-3.3% (active)	-12.5% (active)	-68.8% (active)	5.93% (active)	1.07% (active)	0.983% (active)	-5.63% (active)	-23% (active)	16.1%	-4.32% (active)	-10.3% (active)	-17.5% (active)	-10.1% (active)	5.45% (active)	–	-12.9% (active)	–
CO[C@@]12C=C[C@@]34CCC(=O)N3c3ccccc3[C@@H](O1)C4C2	101%	98.8%	81.4%	95.1%	98.6%	109%	90.1%	95.9%	96.9%	94.6%	97.7%	101%	109%	107%	99.1%	108%	95.3%	97.7%	96.2%	–
NCCCn1c2c(c3cc(-c4ccn[nH]4)ccc3c1=O)C(=O)c1ccccc1-2	105%	–	47.7%	72.3%	20.4%	72%	16.5%	-9.41% (active)	-2.64% (active)	51.3%	40.6%	98.8%	50.3%	81.5%	35.4%	59%	62.3%	45.8%	73.3%	49.1%
Clc1ccc2c(NCCCNC3CCCCC3)ccnc2c1	107%	66.2%	83%	111%	116%	98.9%	67.7%	6.38% (active)	46.8%	82%	54.7%	114%	91.2%	140%	111%	109%	108%	109%	108%	–
CC(=O)Oc1ccc(O)cc1	87.2%	–	91.2%	112%	97.8%	100%	64.3%	4.64% (active)	87.7%	69.5%	90%	115%	105%	110%	107%	111%	105%	91.6%	118%	99.9%
COc1cc(/C=C/C(=O)/C=C/c2cc3ccc(Cl)cc3n(Cc3ccccc3)c2=O)ccc1O	-13.2% (active)	–	-88.9% (active)	13.8%	-15.4% (active)	69.2%	3.16% (active)	5.11% (active)	1.8% (active)	-18.8% (active)	5.61% (active)	19.4%	25.8%	37.3%	3.2% (active)	-46.4% (active)	43.5%	15%	2.39% (active)	-18.4% (active)
COc1ccc(/C=C/C(=O)C(CC2CCC2)C(=O)/C=C/c2ccc(OC)c(OC)c2)cc1OC	-16.7% (active)	–	-98.1% (active)	-32.8% (active)	-77.2% (active)	-34.5% (active)	8.4% (active)	4.1% (active)	-17% (active)	-7.68% (active)	3.28% (active)	-12.9% (active)	35.2%	16.2%	-17.1% (active)	-33.2% (active)	25.4%	3.14% (active)	-5.5% (active)	–
COc1cc(-c2csc(NC(=O)Nc3ccc(C(F)(F)F)cc3)n2)cc(OC)c1OC	-23.8% (active)	–	-2.16% (active)	4.58% (active)	3.21% (active)	-24.1% (active)	5.13% (active)	-9.27% (active)	-3.44% (active)	-11.5% (active)	3.06% (active)	33%	13.4%	-3.3% (active)	42.8%	1.73% (active)	6.93% (active)	-1.59% (active)	-3.68% (active)	3.08% (active)
O=C(Nc1ccc(S(=O)(=O)NC2CCCCCC2)cc1)C(c1ccccc1)S(=O)(=O)c1ccc(F)cc1 (stereo not drawn)	-22.9% (active)	–	-44.2% (active)	6.92% (active)	0.641% (active)	-33.2% (active)	4.59% (active)	6.98% (active)	-0.97% (active)	-23.1% (active)	8.45% (active)	5.42% (active)	4.28% (active)	3.67% (active)	9.4% (active)	3.59% (active)	-2.41% (active)	15.1%	8.11% (active)	–
COc1ccc(-c2nc(C#N)c(NCC(c3ccco3)N3CCCC3)o2)cc1 (stereo not drawn)	53.3%	–	51.5%	82.1%	43.9%	42.6%	18.4%	29.7%	21.1%	24.2%	45.1%	69%	52.6%	30.4%	56.5%	22%	39.4%	10.2%	51.6%	49.5%
O=c1c2ccccc2n(CC(O)CN2CCCC2)c2c(Br)cccc12 (stereo not drawn)	112%	–	89.1%	106%	108%	71.8%	82.3%	104%	77%	44.9%	94.1%	76.3%	108%	101%	93.3%	106%	98.9%	-14.8% (active)	93.4%	109%
NCCN1CCNCC1	111%	–	–	106%	106%	92.9%	97%	102%	99.7%	79.2%	112%	94%	100%	101%	104%	109%	98%	–	86.2%	92%
O=C(Nc1cc(Nc2ncccc2-c2ncnc3nc[nH]c23)ccc1F)c1cc(C(F)(F)F)cc(C(F)(F)F)c1	-40% (active)	–	-37.4% (active)	-16.9% (active)	-7.8% (active)	-19.1% (active)	2.41% (active)	-33.6% (active)	-21.1% (active)	-13% (active)	-9.42% (active)	-41% (active)	-48.5% (active)	-18% (active)	2.77% (active)	-1.23% (active)	-19.1% (active)	-20.8% (active)	11.1%	16.5%
